This is an account of results in PubChem BioAssay (EPA / NIEHS).

A short description of assay [1]: APR_HepG2_CellCycleArrest_24hr: Apredica 24-hour HepG2 Assay for Cell Cycle Arrest (AID 2282905).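 Also: cell cycle arrest scored as ratio of 2N to 4N nuclear DNA content.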 As to conditions: imaging, actives raise or lower the signal. In outline:
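After 24 h exposure at 0.39–200 uM in 0.5% DMSO, fixed cells received Hoechst 33342 staining. Imaging quantified per-nucleus DNA content; gain or loss fitted against DMSO controls.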

A short description of assay [2]: APR_HepG2_StressKinase_1hr: Apredica 1-hour HepG2 Assay for Stress Kinase (AID 2282906). As to conditions: HepG2 stress kinase (phospho-c-Jun) imaging, actives raise or lower the signal. In outline: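 High-content imaging of phospho-c-Jun immunostaining (with Hoechst nuclear identification) after a 1 h exposure of HepG2 cells to 10 concentrations from 0.39 to 200 uM, final DMSO 0.5%. Fitted bidirectionally against DMSO.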

Assay [3] in a line: APR_HepG2_NuclearSize_24hr: Apredica 24-hour HepG2 Assay for Nuclear Size (AID 2282907). As to conditions: high-content imaging, actives raise or lower the signal. In outline:
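Nuclear size from Hoechst 33342-stained, formaldehyde-fixed HepG2 nuclei imaged by high-content microscopy, after 24 h dosing at ten concentrations from 0.39 to 200 uM in 0.5% DMSO; gain or loss relative to DMSO baseline.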

Assay [4] can be described thus: APR_HepG2_MicrotubuleCSK_24hr: Apredica 24-hour HepG2 Assay for Microtubule CSK Stabilty (AID 2282909). The following applies: HepG2 microtubule cytoskeleton imaging, actives raise or lower the signal. In outline: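 Fixed HepG2 cells were stained for alpha-tubulin and imaged after 24 hr exposure to ten concentrations spanning 0.39–200 uM in 0.5% DMSO. Signal change was fitted in both directions relative to DMSO; taxol was the positive control.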

Assay [5] can be described thus: APR_HepG2_MitoticArrest_24hr: Apredica 24-hour HepG2 Assay for Mitotic Arrest (AID 2282910). The following applies: high-content imaging, actives raise or lower the signal. In outline:
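HepG2, 24 hr dosing, 0.39–200 uM, 0.5% DMSO final. Formaldehyde-fixed, Triton-permeabilised, anti-phospho-histone H3 plus Hoechst. ArrayScan imaging at 20x; bidirectional fit vs DMSO baseline.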

The nature of assay [6]: APR_HepG2_MitoMembPot_24hr: Apredica 24-hour HepG2 Assay for Mitochondrial Membrane Potential (AID 2282911). The following applies: imaging, actives raise or lower the signal. In outline: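 HepG2, 24 hr dosing, 10 concentrations 0.39–200 uM, 0.5% DMSO final. Live-cell MitoTracker Red CMXRos 250 nM 30 min, then 3.7% formaldehyde fix. HCS fluorescence imaging, 20x; bidirectional fit vs DMSO baseline.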

A short description of assay [7]: APR_HepG2_MitoMass_24hr: Apredica 24-hour HepG2 Assay for Mitochondrial Mass (AID 2282912). As to conditions: high-content imaging, actives raise or lower the signal. An outline of the steps:
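Endpoint is MitoTracker Red CMXRos (250 nM, 30 min, pre-fixation) intensity from 20x high-content imaging, nuclei located by Hoechst. Human HepG2 cells received ten concentrations from 0.39 to 200 uM in 0.5% DMSO for 24 hr, duplicate wells. Bidirectional fit relative to DMSO.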

A short description of assay [8]: APR_HepG2_p53Act_24hr: Apredica 24-hour HepG2 Assay for p53 Activation (AID 2282913).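 Also: p53 protein immunofluorescence averaged per cell in HepG2 with Hoechst nuclei.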 As to conditions: high-content imaging, actives raise or lower the signal. In outline: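 Read-out: Cy5 immunofluorescence for p53 in fixed, permeabilized HepG2, imaged by HCS with Hoechst-defined nuclei. Dosing was 24 hr at 0.39–200 uM in 0.5% DMSO. Curves were fitted bidirectionally relative to DMSO.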

The nature of assay [9]: APR_HepG2_CellCycleArrest_72hr: Apredica 72-hour HepG2 Assay for Cell Cycle Arrest (AID 2282914). The following applies: high-content imaging, actives raise or lower the signal. In outline: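 HepG2, 72 hr exposure, 10-point 0.39–200 uM, duplicate, 0.5% DMSO final. Fix 3.7% formaldehyde 30 min RT, Triton X-100 0.5%, Hoechst 33342 2 ug/mL. ArrayScan 20x, six fields/well; DNA content per nucleus; bidirectional fit vs DMSO.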

A short description of assay [10]: APR_HepG2_CellLoss_24hr: Apredica 24-hour HepG2 Assay for Cell Loss (AID 2282908). The following applies: high-content imaging. An outline of the steps:
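Nuclei stained with Hoechst 33342 after formaldehyde fixation (3.7%) were imaged at 20x to count cells. Exposure lasted 24 hr, at ten concentrations from 0.39 to 200 uM in duplicate, with 0.5% v/v DMSO. Fit bidirectional, relative to DMSO.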

Calls of active or inactive are those of the source. The calls were made as follows: active = hit-call score of the fitted dose curve at least 0.9, where 1 is the maximum; inactive = score below 0.9.

Regarding `COc1nn(CSP(=S)(OC)OC)c(=O)s1`, the outcome in [1], in assay [2], in assay [3], in [4], in [5] and in assay [6] was inactive. The outcome in assay [7], in assay [8] and in assay [9] was inactive.

Regarding `N#Cc1c(Cl)c(Cl)c(Cl)c(C#N)c1Cl`, the compound was called inactive in [1], in assay [3], in assay [10], in assay [4], in assay [5] and in [6]. Also, the compound was classed as inactive in assay [8] and in assay [9]. Moreover, the AC50 in [2] was 1.94 µM (active).

For the compound `CNC(=O)/C=C(\C)OP(=O)(OC)OC`, the result in [1], in [2], in assay [3], in assay [4], in assay [5] and in assay [6] was inactive. Besides, the compound was called inactive in assay [9].

Turning to `O=[N+]([O-])/N=C1\NCCN1Cc1ccc(Cl)nc1`, the compound was called inactive in assay [1], in [2], in assay [3], in assay [4], in assay [5] and in assay [6]. The compound was called inactive in assay [9].

For `CCN(CC)C(=O)SCc1ccc(Cl)cc1`, the compound was classed as inactive in assay [1], in assay [2], in assay [3], in [4], in [5] and in assay [8]. The compound was called inactive in assay [9]. Also, the AC50 in assay [6] was 22.8 µM (active).

Turning to `OCCOc1ccccc1`, the compound was classed as inactive in assay [1], in assay [2], in [3], in assay [4], in assay [5] and in [6]. In addition, the compound was classed as inactive in assay [8] and in assay [9].

As for `CC(C)OC(=O)Nc1cccc(Cl)c1`, the compound was called inactive in assay [1], in assay [2], in assay [3], in assay [4], in [5] and in [6]. Further, the call in [8] and in assay [9] was inactive.

Regarding `COC(=O)c1ccccc1S(=O)(=O)NC(=O)Nc1nc(C)nc(OC)n1`, the call in assay [1], in assay [2], in [3], in assay [4], in assay [5] and in [6] was inactive. Moreover, the result in assay [8] and in [9] was inactive.

Take `CC(C)N(C(=O)COc1nnc(C(F)(F)F)s1)c1ccc(F)cc1`: the compound was classed as inactive in assay [1], in assay [2], in assay [3], in [5], in [6] and in [8]. Moreover, the result in assay [9] was inactive. The AC50 in assay [4] is 99.5 µM (active).

With `CC(C)(C)C(O)/C(=C\c1ccc(Cl)cc1Cl)n1cncn1` (configuration not stated), the result in assay [1], in [2], in assay [3], in [4], in assay [5] and in assay [6] was inactive. Moreover, the compound was classed as inactive in [8] and in assay [9].

Turning to `CNC(=O)Oc1cccc(N=CN(C)C)c1`, the result in assay [1], in assay [2], in [3], in assay [4], in assay [5] and in [6] was inactive. Also, the compound was classed as inactive in assay [8]. Also, the AC50 in [9] was 64.1 µM (active).

Turning to `COP(=S)(OC)Oc1ccc(SC)c(C)c1`, the call in assay [1], in [2], in assay [3], in assay [4], in [5] and in assay [6] was inactive. In assay [8], the call was inactive. Also, in [9], the AC50 is 54.3 µM (active).

For the compound `COc1cc(OC)nc(NC(=O)NS(=O)(=O)c2cc(NC=O)ccc2C(=O)N(C)C)n1`, the outcome in assay [1], in assay [2], in assay [3], in [4], in assay [5] and in [6] was inactive. The compound was called inactive in assay [8] and in assay [9].

With `CCCN(CCC)c1c([N+](=O)[O-])cc(C(F)(F)F)cc1[N+](=O)[O-]`, the call in [1], in assay [2], in assay [3], in assay [4], in [5] and in assay [9] was inactive. The AC50 in [6] is 118 µM (active).

As for `CC1(c2ccc(Oc3ccccc3)cc2)OC(=O)N(Nc2ccccc2)C1=O` (configuration not stated), the compound was classed as inactive in assay [1], in assay [2], in assay [3], in assay [8] and in assay [9]. Moreover, the AC50 is 88.5 µM (active) in [4], 98.3 µM (active) in assay [5] and 6.77 µM (active) in assay [6].

As for `CCC(C)(C)C(=O)OC1=C(c2ccc(Cl)cc2Cl)C(=O)OC12CCCCC2`, the AC50 in assay [1] is 60.2 µM (active); in assay [4], 100 µM (active). Besides, the compound was called inactive in assay [2], in assay [3], in assay [5], in assay [6], in assay [8] and in assay [9].

For `O=C(O)CCCOc1ccc(Cl)cc1Cl`, the compound was called inactive in [1], in assay [2], in assay [3], in [4], in [5] and in [6]. Besides, the compound was classed as inactive in assay [8] and in assay [9].

On to `CCC(C)(NC(=O)c1cc(Cl)c(C)c(Cl)c1)C(=O)CCl` (configuration not stated), for which the AC50 is 12.8 µM (active) in assay [1], 37 µM (active) in assay [2], 8.8 µM (active) in assay [5] and 30.1 µM (active) in [6]. The outcome in assay [3], in assay [4], in assay [8] and in assay [9] was inactive.

Consider `COP(=O)(OC)OC=C(Cl)Cl`, for which the AC50 in [1] is 99.1 µM (active). Moreover, the compound was classed as inactive in assay [2], in assay [3], in assay [4], in assay [5], in assay [6] and in assay [9].

`O=S1OCC2C(CO1)C1(Cl)C(Cl)=C(Cl)C2(Cl)C1(Cl)Cl` (configuration not stated): the result in [1], in assay [3], in [4], in assay [5], in assay [6] and in [8] was inactive. Besides, the AC50 in assay [2] is 94.4 µM (active); in assay [9] it was 95.3 µM (active).

Turning to `CCc1ccc(C(=O)NN(C(=O)c2cc(C)cc(C)c2)C(C)(C)C)cc1`, the call in [1], in assay [2], in assay [3], in [4], in assay [5] and in assay [6] was inactive. Besides, the compound was called inactive in assay [8] and in [9].

`COC(=O)c1ccccc1CS(=O)(=O)NC(=O)Nc1nc(OC)cc(OC)n1`: the compound was classed as inactive in assay [1], in assay [2], in assay [3], in assay [4], in [5] and in assay [6]. Moreover, the result in assay [8] and in assay [9] was inactive.

For the compound `CCOC1Oc2ccc(OS(C)(=O)=O)cc2C1(C)C` (configuration not stated), the outcome in assay [1], in assay [2], in assay [3], in assay [4], in [5] and in assay [6] was inactive. In addition, the compound was called inactive in [9].

Consider `O=C(O)COc1ccc(Cl)cc1Cl`, for which the compound was classed as inactive in assay [1], in assay [2], in assay [3], in [4], in [5] and in assay [6]. The outcome in assay [8] and in [9] was inactive.

Take `O=C(O)C(F)(F)C(F)(F)C(F)(F)C(F)(F)C(F)(F)C(F)(F)C(F)(F)F`: the call in assay [1], in assay [2], in [3], in assay [4], in assay [5] and in assay [6] was inactive. Further, the compound was classed as inactive in [8] and in [9].

For the compound `Cc1cc(C)nc(NC(=O)NS(=O)(=O)c2ccccc2C(=O)OC2COC2)n1`, the call in assay [1], in assay [2], in assay [3], in [4], in [5] and in [6] was inactive. Moreover, the result in assay [8] and in assay [9] was inactive.

For `Cc1[nH]c(=O)n(C(C)(C)C)c(=O)c1Cl`, the call in [1], in assay [2], in [3], in [4], in assay [5] and in assay [6] was inactive. In [9], the compound was classed as inactive.

As to `COP(=S)(OC)Oc1ccc([N+](=O)[O-])cc1`, the call in assay [1], in [2], in assay [3], in assay [4], in assay [5] and in assay [6] was inactive. Further, the compound was called inactive in [8] and in assay [9].

For `O=C(NC(=O)c1c(F)cccc1F)Nc1ccc(OC(F)(F)C(F)OC(F)(F)F)c(Cl)c1` (configuration not stated), the compound was called inactive in assay [1], in [2], in [3], in [4], in assay [5] and in assay [6]. The result in assay [9] was inactive.

Broadly, the AC50 is the concentration at which the activity in the assay is half-maximal.
